HP1b chromo inh: HTS for Inhibitors of HP1-beta Chromodomain Interactions with Methylated Histone Tails; Chromobox protein homolog 1 (Homo sapiens), P83916; Potency, µM (highest dose often 114 µM), for the others: top-dose activity change, negative = inhibition, most hits filed as inhibitors; AlphaScreen HP1-beta / biotin-H3K9me3 peptide binding; AID 540317, 2011; hit rate 0.56% among 390,000; further: nearly all actives have a fitted effect of over 70% in size
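Compound inhibition of the preformed complex between 50 nM HP1-beta and 50 nM biotinylated H3K9me3 peptide was read by AlphaScreen. Buffer was PBS pH 7.4 with 0.01% Tween-20. Incubations ran 30 min at room temperature, with 10 ug/mL donor/acceptor beads.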
GLS inhibitor: qHTS for Inhibitors of Glutaminase (GLS). GLS enzymatic activity, qHTS titration. Potency, µM (titrated, usually from 45.5 µM), without a hit: top-dose activity change, negative = inhibition, most hits filed as inhibitors. hit rate 0.21% among 410,000. AID 624170, 2012; further: on the % scale 0 is the no-effect control and ±100 the full control effect
Target sequence (O94925 whole entry, looked up): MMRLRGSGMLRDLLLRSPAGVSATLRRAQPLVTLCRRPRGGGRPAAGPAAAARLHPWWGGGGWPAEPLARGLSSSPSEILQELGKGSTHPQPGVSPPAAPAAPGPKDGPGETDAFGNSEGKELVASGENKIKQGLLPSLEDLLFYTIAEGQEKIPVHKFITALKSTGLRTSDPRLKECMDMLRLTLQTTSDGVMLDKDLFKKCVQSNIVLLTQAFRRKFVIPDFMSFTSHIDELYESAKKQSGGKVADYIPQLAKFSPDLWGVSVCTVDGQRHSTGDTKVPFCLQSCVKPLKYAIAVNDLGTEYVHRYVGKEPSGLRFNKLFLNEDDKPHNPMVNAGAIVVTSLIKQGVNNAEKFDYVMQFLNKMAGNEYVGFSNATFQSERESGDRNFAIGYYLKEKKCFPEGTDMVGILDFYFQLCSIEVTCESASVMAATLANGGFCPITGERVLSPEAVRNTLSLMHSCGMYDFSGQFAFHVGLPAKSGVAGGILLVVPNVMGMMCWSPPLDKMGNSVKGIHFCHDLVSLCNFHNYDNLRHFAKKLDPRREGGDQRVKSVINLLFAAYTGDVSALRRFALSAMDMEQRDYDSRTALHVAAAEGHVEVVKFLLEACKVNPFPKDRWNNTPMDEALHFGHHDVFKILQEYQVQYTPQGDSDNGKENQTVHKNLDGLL
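Two-point fluorescence kinetic (t0, 30 min RT) for hKGA; glutamate detected via glutamate oxidase–HRP–Amplex Red. Substrate: 1 mM L-glutamine solution; buffer 45 mM KH2PO4, pH 8.2.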
G9a inh: qHTS Assay for Inhibitors of Histone Lysine Methyltransferase G9a. Histone-lysine N-methyltransferase EHMT2 (Homo sapiens), Q96KQ7. G9a H3K9 monomethylation, AlphaScreen, 2 h. Potency, µM (top dose mostly 102 µM), for the others: at the highest dose activity, negative = inhibition, hits mostly inhibitors. hit rate 8.8% among 350,000. AID 504332, 2011; further: on the % scale 0 is the no-effect control and ±100 the full control effect; nearly all actives have a fitted effect of over 75% in size
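Signal arises when biotinylated H3K9 peptide, once monomethylated, bridges streptavidin donor and antibody-captured acceptor beads. Enzyme at 20 nM was preincubated 15 min with test compounds; peptide 500 nM and SAM 20 uM then reacted for 2 h.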
JMJD2A Tudor inh: qHTS Assay for Inhibitors of JMJD2A-Tudor Domain; AlphaScreen JMJD2A-Tudor / H3K4me3 peptide binding; Potency, µM (highest dose often 114 µM), for inactives: at the top dose activity change, negative = inhibition, actives largely listed as inhibitors; hit rate 4.4% among 390,000; further: on the % scale 0 is the no-effect control and ±100 the full control effect; nearly all actives have a fitted effect of over 50% in size
L3MBTL1 block: qHTS Assay for the Inhibitors of L3MBTL1; Lethal(3)malignant brain tumor-like protein 1 (Homo sapiens), Q9Y468; AlphaScreen L3MBTL1–H3K9me1 peptide binding; Potency, µM (titrated, usually from 57.1 µM), for the others: top-dose activity, negative = inhibition, actives largely listed as inhibitors; hit rate 0.66% among 230,000; AID 485360, 2010; further: on the % scale 0 is the no-effect control and ±100 the full control effect; nearly all actives have a fitted effect of over 60% in size
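L3MBTL1 50 nM + b-AHA-H3(1-15)K9me1 75 nM, 30 min RT; compound added, 30 min RT; streptavidin donor/Ni-chelate acceptor beads 10 ug/mL each final, 30 min RT dark; AlphaScreen read.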
BAZ2B block: qHTS Assay for Inhibitors of BAZ2B; Bromodomain adjacent to zinc finger domain protein 2B (Homo sapiens), Q9UIF8; AlphaScreen BAZ2B-H3K14Ac peptide displacement; Potency, µM (series often up to 114 µM), for the others: at the top dose activity change, negative = inhibition, usual class: inhibitors; hit rate 4.4% among 360,000; further: on the % scale 0 is the no-effect control and ±100 the full control effect; nearly all actives have a fitted effect of over 60% in size
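AlphaScreen displacement: compounds (up to 110uM) incubated 30 min at room temperature with a preformed 50 nM BAZ2B/50 nM biotinylated H3K14Ac peptide complex in PBS pH 7.4 with Tween-20. Donor and acceptor beads at 10 ug/mL final added, 20 min light-protected before reading.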
* marks the source's active call; other numbers are inactive results; ? = inconclusive; nt = not tested or not shown; [ ] = dose if it differs, or a comment. This is a sample that favours compounds with a hit; in the whole collection about 10% have one here. The call rests on the fitted dose curve; in most records, active means well fitted curve in the direction sought with a large enough effect; inconclusive means small, poorly fitted or top-dose-only effect, or another doubt; inactive means no such curve, though single readings can be large; an effect the other way counts as inactive or inconclusive. Potency means the concentration at half of the fitted maximal effect.

SMILES	HP1b chromo inh	GLS inhibitor	G9a inh	JMJD2A Tudor inh	L3MBTL1 block	BAZ2B block
CC(C)Oc1cccc(C(=O)NC(=S)Nc2cccc(NC(=O)c3ccccc3Cl)c2)c1	21.0%	6.1%	5.7%[59 µM]	-32.5%	-10.6%	-11.2%
CCOc1cccc(C(=O)Nc2ccc(N3CCCC3)cc2)c1	-9.8%	-2.0%	3.55µM*	?	-15.6%	-32.3%
CCN(Cc1ccccc1)Cc1c(O)ccc2c(=O)c(-c3ccccc3Cl)c(C(F)(F)F)oc12	2.7%	6.6%	0.3%[59 µM]	0.3%	nt	1.7%
Cc1sc2ncnc(NCC(c3ccco3)N(C)C)c2c1C (stereo not given)	?	0.1%	5.3%[59 µM]	1.58µM*	35.9%	7.1%
CCOC(=O)C1C2C=CC3(CN(Cc4ccccc4)C(=O)C13)O2 (stereo not given)	46.9%	0.0%	14.9%[59 µM]	-3.8%	nt	-6.5%
Cn1c(=O)c2c(nc(NCCOc3ccc(C(C)(C)C)cc3)n2C)n(C)c1=O	23.3%	0.1%	-1.9%	-0.3%	9.0%	-3.0%
COC(=O)C1=C(C)OC(N)=C(C#N)C1c1cc2cc(C)ccc2nc1Cl (stereo not given)	39.1%	-11.7%	39.8µM*	-4.0%	3.8%	-33.1%
CCOC(=O)C1CCN(C(=O)CC(NS(=O)(=O)c2ccc(OC)cc2)C(C)C)CC1 (stereo not given)	-8.2%	?	-22.1%[59 µM]	15.8µM*	5.0%	13.5%
CCc1ccccc1NC(=O)C(CCSC)NS(=O)(=O)c1ccc2c(c1)oc(=O)n2C (stereo not given)	30.8%	-6.8%	-2.0%[59 µM]	-21.5%	nt	-4.2%
COC(=O)c1ccc(NC(=O)CSc2ncc3c(n2)-c2cc(Cl)ccc2N(Cc2ccccc2)S3(=O)=O)cc1	0.1%	-4.1%	-2.1%[59 µM]	-22.7%	nt	-4.3%
CCOC(=O)c1[nH]c(C)c(/C(O)=C2\C(=O)C(=O)N(CCCn3ccnc3)C2c2ccncc2)c1C (stereo not given)	21.3%	-1.0%	50.1µM*	35.5µM*	-1.2%	?
Cc1ccc(N2CCN(C(=O)C3CCN(S(=O)(=O)c4ccc5c(c4)oc(=O)n5C)CC3)CC2C)cc1 (stereo not given)	12.2%	4.9%	-36.8%[59 µM]	-15.2%	nt	-15.6%
CCOc1cc(C(N)=O)cc(Cl)c1OCc1ccccc1	23.8%	-2.0%	-7.2%[59 µM]	-11.6%	3.7%	?
CCN(CC)C(=O)CSc1nnc(-c2ccccc2)n1N	27.6%	5.2%	-26.7%	-16.2%	-1.5%	10.5%
COc1n[nH]c(C(=O)Nc2nc3ccccc3s2)c1[N+](=O)[O-]	29.5%	33.5%	14.1µM*	-27.5%	-27.1%	56.2µM*
COc1ccc(OC)c(NC(=O)Cn2c(=O)n(-c3ccc(Cl)cc3)c(=O)c3c(C)c(C)sc32)c1	31.6%	8.1%	5.3%[59 µM]	4.4%	nt	1.9%
C=CCn1c(C)cc(-c2csc(NC)n2)c1C	?	-2.8%	8.91µM*	39.8µM*	?	nt
COc1ccc(CN2CCN(S(=O)(=O)c3ccc(F)cc3)CC2)c(OC)c1OC	-49.3%	-3.5%	28.2µM*	1.41µM*	nt	?
N#Cc1ccc(C(=O)NCc2ccc3c(c2)CCN3C(=O)c2ccc(F)cc2)cc1	28.8%	-0.3%	9.0%[59 µM]	-6.7%	nt	1.7%
Cc1nn(-c2ccccc2)c2[nH]c(=O)c(CNc3ccc(N4CCOCC4)cc3)cc12	?	?	31.6µM*	?	-20.3%	44.7µM*
COC(=O)c1ccc(N2C(=O)CC(SCCN)C2=O)cc1 (stereo not given)	17.6%	-0.7%	14.1µM*	?	4.2%	-4.5%
Cc1cccc(NC(=O)C2CCCN(S(=O)(=O)c3ccc(Br)s3)C2)c1 (stereo not given)	40.4%	-8.8%	1.1%[59 µM]	-3.8%	nt	2.0%
COc1ccc(-n2ccc(=O)c(C(=O)Nc3ccc(S(=O)(=O)Nc4nccs4)cc3)n2)cc1	-11.1%	0.6%	?	56.2µM*	nt	?
CC1CCCN(S(=O)(=O)c2ccc(C(=O)NC(C)c3ccccc3)cc2)C1 (stereo not given)	15.0%	7.9%	17.8µM*	-15.5%	2.6%	2.0%
Cc1cccc(-c2nc(C)c(CCNC(=O)C(=O)Nc3ccc(C)c(C)c3)s2)c1	13.5%[57 µM]	3.7%	21.6%[59 µM]	-2.9%	nt	2.0%
SMILES	HP1b chromo inh	GLS inhibitor	G9a inh	JMJD2A Tudor inh	L3MBTL1 block	BAZ2B block
CCOC(=O)c1nc(N)c(=O)n(-c2ccc(C)cc2)n1	33.5%	12.7%	17.7%[59 µM]	-9.3%	3.0%	9.5%
O=c1[nH]c(Cc2ccccc2)nc2scc(-c3ccccc3)c12	14.4%	11.0%	-8.7%	-12.1%	nt	-19.7%
CCOC(=O)c1c(N)sc(C(=O)OCCOC)c1C	?	?	11.2µM*	-21.8%[57.1 µM]	-24.7%	-20.1%
Cc1ccc(C(=O)NCCc2n[nH]c(=S)n2C)cc1	31.7%	7.4%	?	?	3.9%	-1.2%
COc1cccc(-c2nnc(NC(=O)c3ccc(S(=O)(=O)N4CCOCC4)cc3)o2)c1	57.3%	-3.6%	6.2%[59 µM]	2.6%	7.8%	?
CCOc1ccc(N)c(SSc2cc(OCC)ccc2N)c1	17.8µM*	-14.1%	0.562µM*	12.6µM*	nt	31.6µM*
Cc1ccc(-n2c(Cc3cccs3)nnc2SCC(=O)Nc2ccc(S(N)(=O)=O)cc2)cc1	6.1%	4.1%	44.7µM*	-25.7%	-3.6%	4.2%
CC(C)CCNC(=O)Nc1ccc2c(c1)N(Cc1ccccc1)C(=O)c1ccccc1S2	13.3%	1.5%	7.3%[59 µM]	-17.1%	nt	-9.3%
CCOC(=O)c1c(C)[nH]c(C)c1S(=O)(=O)N1CCCC(C(=O)Nc2cccc(CC)c2)C1 (stereo not given)	9.6%	-2.2%	-30.5%[59 µM]	-24.7%	nt	-27.3%
CCN(CC)c1ccc(NC(=O)CCCOc2cccc(C)c2)cc1	?	-13.9%	8.7%	10µM*	nt	0.7%
OCCN1CCN(CC/C=C2/c3ccccc3Sc3ccc(Cl)cc32)CC1	-12.3%	8.6%	15.8µM*	?	-2.3%	?
O=c1[nH]c2ccc(S(=O)(=O)Nc3cc(Cl)ccc3O)cc2o1	-4.4%	7.6%	3.16µM*	?	nt	39.8µM*
COc1cc(OC)c(OC)cc1/C=C1\CCC(C2CCCC2)C1=O (stereo not given)	-2.6%	-2.8%	?	?	-13.8%	25.1µM*
O=C(CSc1nnc(CNC(=O)c2ccco2)o1)Nc1ccccc1F	-9.1%	-2.1%	25.1µM*	-14.3%	nt	-11.0%
CCN1CCN(Cc2ccc(NC(=O)c3ccc(C)c(NC(=O)c4ccc5n[nH]nc5c4)c3)cc2C(F)(F)F)CC1	41.1%	3.0%	-13.7%[12.7 µM]	-18.8%	nt	-17.6%
O=C(CN(Cc1ccccc1)C1=NCCS1)c1ccccc1	28.4%	8.2%	50.1µM*	-14.1%	2.3%	10.2%
O=C(Cn1cc(SCc2ccc(C(F)(F)F)cc2)c2ccccc21)N1CCCC1	42.5%	9.2%	-4.4%[59 µM]	4.0%	nt	-16.4%

Compound activity (PubChem)
